According to PubChem BioAssay:
Calls of active or inactive are those of the source.

Experiments:
[1] = test system: Plasmodium falciparum Sir2 (PF13_0152, Sir2A); test: pfSir2 binders on small-molecule microarrays, primary screen, biochemical, small-molecule microarray, 635 nm fluorescence (AID 1098); details: small-molecule microarray binding, fluorescence 635 nm; higher = more signal;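 also: score merges spot fluorescence intensity with its signal-to-noise ratio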
[2] = small-molecule microarray binders of probe aDKK1, primary screen, biochemical, biotinylated probe, 635/667 nm fluorescence (AID 1099); details: higher = more signal;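 also: score merges 667nm spot fluorescence with signal to noise across triplicate slides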
[3] = small-molecule microarray binders of probe aCHRDL2, primary screen, biochemical, biotinylated probe, 635/667 nm fluorescence (AID 1100); details: higher = more signal
[4] = splicing luciferase reporter signal modulators, primary screen, spliceosome inhibition project, cell-based, HEK293, splice +/- reporter (AID 1101); details: luminescence, 24 h, higher = more signal, called active from +8 up or from −8 down;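 also: HEK293 cells carrying a splicing-competent luciferase reporter gene; test concentration not given here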
[5] = target: Fibroblast growth factor 10 (Homo sapiens) (UniProt O15520); test: FGF10 binders on small-molecule microarrays, primary screen, biochemical, small-molecule microarray, 635 nm fluorescence (AID 1102); details: FGF10 binding, fluorescence 635 nm, higher = more signal
Chain of Fibroblast growth factor 10 (Homo sapiens) (O15520 whole entry, looked up): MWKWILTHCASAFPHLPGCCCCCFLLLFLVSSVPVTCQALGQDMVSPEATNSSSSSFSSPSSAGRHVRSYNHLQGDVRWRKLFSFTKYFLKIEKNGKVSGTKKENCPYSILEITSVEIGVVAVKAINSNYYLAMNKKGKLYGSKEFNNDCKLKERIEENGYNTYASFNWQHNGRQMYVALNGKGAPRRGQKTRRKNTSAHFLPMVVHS

[6] = test system: glycogen synthase kinase-3 (GSK3A per assay name; protocol says GSK3B); test: GSK3 binders on small-molecule microarrays, primary screen, biochemical, small-molecule microarray, 635 nm fluorescence, GSK3A (AID 1103); details: small-molecule microarray binding, fluorescence 635 nm; higher = more signal; also: the record names both GSK3A and GSK3B
[7] = target: Epidermal growth factor receptor (Homo sapiens) (UniProt P00533); test: EGFR binders on small-molecule microarrays, primary screen, biochemical, small-molecule microarray, 635 nm fluorescence (AID 1104); details: EGFR binding, higher = more signal;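 also: score merges 667 nm emission intensity with spot signal to noise over triplicate slides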
Chain of Epidermal growth factor receptor (Homo sapiens) (P00533 whole entry, looked up): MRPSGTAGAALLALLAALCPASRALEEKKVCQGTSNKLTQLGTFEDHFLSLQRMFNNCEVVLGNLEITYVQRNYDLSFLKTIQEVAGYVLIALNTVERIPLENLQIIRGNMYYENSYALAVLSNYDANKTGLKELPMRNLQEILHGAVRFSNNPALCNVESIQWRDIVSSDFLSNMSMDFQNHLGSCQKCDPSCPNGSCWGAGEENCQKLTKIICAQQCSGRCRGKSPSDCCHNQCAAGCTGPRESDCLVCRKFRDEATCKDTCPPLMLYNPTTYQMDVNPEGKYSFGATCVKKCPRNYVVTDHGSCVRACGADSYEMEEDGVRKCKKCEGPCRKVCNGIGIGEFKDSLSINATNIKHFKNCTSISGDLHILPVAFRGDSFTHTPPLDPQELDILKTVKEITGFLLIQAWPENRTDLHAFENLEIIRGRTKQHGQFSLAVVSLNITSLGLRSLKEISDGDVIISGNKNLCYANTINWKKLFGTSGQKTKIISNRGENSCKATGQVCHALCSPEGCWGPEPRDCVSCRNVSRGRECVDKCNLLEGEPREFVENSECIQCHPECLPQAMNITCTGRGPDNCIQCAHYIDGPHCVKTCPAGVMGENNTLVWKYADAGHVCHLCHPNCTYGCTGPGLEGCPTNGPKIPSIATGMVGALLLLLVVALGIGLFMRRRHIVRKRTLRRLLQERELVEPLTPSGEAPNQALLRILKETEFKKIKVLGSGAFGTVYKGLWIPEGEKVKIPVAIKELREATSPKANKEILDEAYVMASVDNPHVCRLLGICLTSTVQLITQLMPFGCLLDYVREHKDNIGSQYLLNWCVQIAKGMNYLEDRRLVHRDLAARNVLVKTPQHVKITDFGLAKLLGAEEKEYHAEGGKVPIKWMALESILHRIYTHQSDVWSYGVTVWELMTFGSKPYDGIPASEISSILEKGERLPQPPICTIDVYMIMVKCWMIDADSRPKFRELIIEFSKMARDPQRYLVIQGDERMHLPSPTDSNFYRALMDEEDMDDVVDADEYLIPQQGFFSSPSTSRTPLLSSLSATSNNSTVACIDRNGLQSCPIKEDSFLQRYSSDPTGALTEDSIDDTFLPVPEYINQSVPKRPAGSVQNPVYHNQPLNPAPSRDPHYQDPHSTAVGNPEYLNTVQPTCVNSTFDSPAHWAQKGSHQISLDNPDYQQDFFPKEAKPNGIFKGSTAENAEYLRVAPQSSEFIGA

[8] = target: Follistatin-related protein 3 (Homo sapiens) (UniProt O95633); test: FSTL3 binders on small-molecule microarrays, primary screen, biochemical, small-molecule microarray, 635 nm fluorescence (AID 1105); details: FSTL3 binding, higher = more signal;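 also: score merges emission near 667 nm and signal to noise per printed spot across three slides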
Chain of Follistatin-related protein 3 (Homo sapiens) (O95633 whole entry, looked up): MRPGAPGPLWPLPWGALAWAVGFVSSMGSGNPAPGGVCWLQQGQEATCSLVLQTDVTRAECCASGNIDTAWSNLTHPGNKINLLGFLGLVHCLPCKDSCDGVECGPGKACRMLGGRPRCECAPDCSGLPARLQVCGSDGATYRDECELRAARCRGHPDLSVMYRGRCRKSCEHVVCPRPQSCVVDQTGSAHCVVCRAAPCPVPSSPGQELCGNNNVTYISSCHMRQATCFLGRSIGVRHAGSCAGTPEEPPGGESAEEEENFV

[9] = target: Dickkopf-related protein 1 (Homo sapiens) (UniProt O94907); test: DKK1 binders on small-molecule microarrays, primary screen, biochemical, small-molecule microarray, 635 nm fluorescence scan (AID 1106); details: DKK1 binding, higher = more signal;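 also: score merges emission near 667 nm with signal to noise over three replicate slides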
Chain of Dickkopf-related protein 1 (Homo sapiens) (O94907 whole entry, looked up): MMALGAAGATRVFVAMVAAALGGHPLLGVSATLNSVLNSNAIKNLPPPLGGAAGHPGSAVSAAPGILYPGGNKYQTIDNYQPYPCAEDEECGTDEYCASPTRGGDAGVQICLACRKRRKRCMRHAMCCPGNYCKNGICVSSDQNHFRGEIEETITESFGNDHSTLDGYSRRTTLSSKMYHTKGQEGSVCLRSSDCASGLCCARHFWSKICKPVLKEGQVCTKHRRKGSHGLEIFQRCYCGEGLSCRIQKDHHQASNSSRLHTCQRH

[10] = test system: Inhibin beta A chain (activin A); test: INHBA (activin A) binders on microarrays, primary screen, biochemical, small-molecule microarray, 635 nm fluorescence scan (AID 1107); details: small-molecule microarray binding, higher = more signal;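 also: mouse activin A protein probed at 4.33 µg/mL on printed slides; score merges bound-protein fluorescence near 667 nm with spot signal-to-noise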
[11] = test system: Human papillomavirus type 1a protein E7 (residues 44-93); test: HPV1a E7 fragment binders on microarrays, primary screen, biochemical, small-molecule microarray, residues 44-93, 635 nm fluorescence (AID 1108); details: small-molecule microarray binding, fluorescence 635 nm; higher = more signal;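 also: E7 fragment applied at 1 µg/mL in TBST for 1 h at 4 C; score combines spot fluorescence with its signal to noise ratio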
[12] = modulators of HCV replicon luciferase signal, primary screen, HCV replication inhibitor project, Huh7 cells, luciferase reporter (AID 1109); details: 48 h, higher = more signal;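 also: huh7 hepatoma cells harbouring a luciferase neomycin HCV replicon reporter; luciferase luminescence as measure of HCV replicon replication; test concentration not given here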
[13] = target: Left-right determination factor 2 (Homo sapiens) (UniProt O00292); test: LEFTY2 binders on small-molecule microarrays, primary screen, biochemical, small-molecule microarray, 635 nm fluorescence scan (AID 1110); details: LEFTY2 binding, higher = more signal
Chain of Left-right determination factor 2 (Homo sapiens) (O00292 whole entry, looked up): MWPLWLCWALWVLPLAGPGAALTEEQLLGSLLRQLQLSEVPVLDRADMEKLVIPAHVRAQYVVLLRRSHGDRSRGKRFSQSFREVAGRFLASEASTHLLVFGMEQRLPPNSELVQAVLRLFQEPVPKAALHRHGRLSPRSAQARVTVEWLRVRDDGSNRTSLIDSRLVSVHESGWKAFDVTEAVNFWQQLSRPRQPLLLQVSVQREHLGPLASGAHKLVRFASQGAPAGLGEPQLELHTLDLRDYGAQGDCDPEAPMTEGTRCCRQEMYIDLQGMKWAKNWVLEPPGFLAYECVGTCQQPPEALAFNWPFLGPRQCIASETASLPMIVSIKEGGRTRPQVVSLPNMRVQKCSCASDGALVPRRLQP

[14] = target: Calmodulin-1 (Homo sapiens) (UniProt P0DP23); test: CALM1 binders on microarrays, EGTA buffer, profiling panel, biochemical, small-molecule microarray, Cy5-labelled CALM1 (AID 1111); details: Cy5-CALM1 binding fluorescence, higher = more signal;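 also: labelled calmodulin applied in Tris saline Tween buffer holding calcium plus EGTA and DTT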
[15] = target: Calmodulin-1 (Homo sapiens) (UniProt P0DP23); test: calcium-bound CALM1 binders on microarrays, profiling panel, artefact control for SMM control-protein annotation, biochemical, small-molecule microarray, Cy5-labelled CALM1, plus calcium (AID 1112); details: Cy5-CALM1 binding fluorescence, higher = more signal;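 also: score merges spot fluorescence with signal to noise from triplicate slides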
[16] = small-molecule microarray binders of probe aWnt5a, primary screen, biochemical, biotinylated probe, 635/667 nm fluorescence (AID 1113); details: higher = more signal;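 also: score merges 667 nm fluorescence intensity with signal-to-noise per printed feature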
[17] = small-molecule microarray binders of probe aShh, primary screen, biochemical, biotinylated probe, 635/667 nm fluorescence (AID 1114); details: higher = more signal;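 also: probe is biotin-labelled aShh protein from a stem cell growth factor screen; measures binding of labelled protein to compounds printed on the slide; score merges feature fluorescence at 667 nm with signal-to-noise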
[18] = small-molecule microarray binders of probe aNog, primary screen, biochemical, biotinylated probe, 635/667 nm fluorescence (AID 1115); details: higher = more signal;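 also: probe is biotinylated aNog protein used at 0.15 µg/mL for 1 h at 4 C; z-score combines 667 nm fluorescence of each spot with its signal to noise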
[19] = target: Torsin-1A-interacting protein 1 (Homo sapiens) (UniProt Q5JTV8); test: LAP1 binders from COS7 cell lysate, primary screen, small-molecule microarray, 635/667 nm fluorescence (AID 1116); details: COS7-hLAP1 lysate binding, 635 nm fluorescence, higher = more signal
Chain of Torsin-1A-interacting protein 1 (Homo sapiens) (Q5JTV8 whole entry, looked up): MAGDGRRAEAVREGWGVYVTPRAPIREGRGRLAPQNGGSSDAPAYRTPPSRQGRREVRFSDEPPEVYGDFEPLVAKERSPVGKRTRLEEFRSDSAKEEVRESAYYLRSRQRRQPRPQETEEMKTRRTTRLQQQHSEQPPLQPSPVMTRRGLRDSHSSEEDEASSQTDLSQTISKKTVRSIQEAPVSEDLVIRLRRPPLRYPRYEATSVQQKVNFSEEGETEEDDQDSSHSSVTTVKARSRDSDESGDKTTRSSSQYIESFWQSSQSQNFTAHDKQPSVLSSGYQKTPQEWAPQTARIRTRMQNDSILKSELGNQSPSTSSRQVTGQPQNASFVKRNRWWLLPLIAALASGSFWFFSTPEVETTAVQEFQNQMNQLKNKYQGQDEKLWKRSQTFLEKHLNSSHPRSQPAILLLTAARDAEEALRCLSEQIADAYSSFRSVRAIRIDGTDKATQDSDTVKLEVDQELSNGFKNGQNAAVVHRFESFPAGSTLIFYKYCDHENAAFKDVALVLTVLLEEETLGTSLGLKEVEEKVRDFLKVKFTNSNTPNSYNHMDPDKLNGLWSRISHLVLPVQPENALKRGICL

[20] = target: Alpha-bungarotoxin (Bungarus multicinctus) (UniProt P60615); test: alpha-bungarotoxin binders on microarray, profiling panel, artefact control for SMM control protein annotation, biochemical, small-molecule microarray, Alexa647 label, 635/667 nm fluorescence (AID 1117); details: alpha-BTX-A647 binding fluorescence, higher = more signal
Chain of Alpha-bungarotoxin (Bungarus multicinctus) (P60615 whole entry, looked up): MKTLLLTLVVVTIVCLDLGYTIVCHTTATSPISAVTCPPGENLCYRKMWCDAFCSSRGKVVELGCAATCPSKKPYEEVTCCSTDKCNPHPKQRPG

| SMILES | composite z-score [1] | composite z-score [2] | composite z-score [3] | z-score [4] | composite z-score [5] | composite z-score [6] | composite z-score [7] | composite z-score [8] | composite z-score [9] | composite z-score [10] | composite z-score [11] | z-score [12] | composite z-score [13] | composite z-score [14] | composite z-score [15] | composite z-score [16] | composite z-score [17] | composite z-score [18] | composite z-score [19] | composite z-score [20] |
| --- | --- | --- | --- | --- | --- | --- | --- | --- | --- | --- | --- | --- | --- | --- | --- | --- | --- | --- | --- | --- |
| C=C(COC)C(=O)CC[C@H](OC(=O)c1ccccc1-c1ccccc1C(=O)O)c1ccc(CO)o1 | 0.806 | -0.416 | -0.479 | -0.0254 (inactive) | 1.43 | 0.645 | -0.358 | 0.451 | 0.532 | 1.19 | 0.544 | -0.115 | 0.27 | -0.271 | -0.564 | -0.128 | -0.0553 | -0.137 | 0.77 | 0.239 |
| O=C1O[C@H](c2ccccc2)[C@H](c2ccccc2)N2[C@H]1[C@@H](C(=O)N1CCN(c3ncccn3)CC1)[C@]1(C(=O)Nc3ccc(C#CCCO)cc31)[C@H]2c1ccccc1OCCO | 1.24 | 0.0649 | 0.447 | 0.105 (inactive) | 1.15 | 1.11 | 0.282 | 0.501 | 0.525 | -0.14 | 1.02 | -1.49 | 0.708 | 1.46 | 0.12 | -0.091 | 0.126 | 0.576 | 0.453 | 1.77 |
| NC(=O)NCC#Cc1ccc2c(c1)[C@]1(C(=O)N2)[C@H](c2ccc(O)cc2)N2[C@H](c3ccccc3)[C@H](c3ccccc3)OC(=O)[C@H]2[C@@H]1C(=O)NC[C@H](O)c1ccccc1 | -0.227 | 0.004 | 0.725 | -0.647 (inactive) | -1.39 | -0.964 | -1.2 | -2.26 | -1.53 | -1.82 | -0.631 | 0.918 | -1.67 | -0.699 | 0.827 | -0.219 | -0.276 | 0.241 | -0.243 | -2 |
| COC(=O)[C@@]1(Cc2ccc(OC)cc2)[C@H]2c3cc(C(=O)N4CCCC4)n(CCF)c3C[C@H]2CN1C(=O)c1ccccc1 | 1.05 | 2.71 | 1.56 | -2.55 (inactive) | 1.35 | 0.383 | 1.46 | 0.942 | -0.226 | 0.823 | 0.632 | -1.27 | -0.191 | 2.03 | 0.77 | 1.34 | 2.55 | 3.06 | 1.19 | 1.04 |
| CCCCC=C[C@@H](NC(=O)CCc1ccccc1)c1ccccc1 | 0.956 | 0.401 | -0.0262 | 11.9 (active) | 0.919 | 0.869 | 0.51 | 0.188 | 0.248 | 0.724 | 1.38 | -2.6 | 0.151 | 0.504 | 0.57 | 0.145 | 1.11 | 1.11 | 1.49 | 1.19 |
| COCCOC(=O)N1C(=O)[C@@]2(c3cc(C#CCNC(N)=O)ccc31)[C@H](c1ccc(OCCO)cc1)N1[C@H](c3ccccc3)[C@H](c3ccccc3)OC(=O)[C@H]1[C@@H]2C(=O)N1CCN(c2ncccn2)CC1 | 0.832 | 0.46 | 0.978 | -0.37 (inactive) | 1.25 | 0.824 | 0.612 | 1.3 | 0.564 | 1.46 | 1.23 | -0.0743 | 0.93 | 0.515 | 0.53 | 0.0657 | -0.138 | -0.0724 | 0.895 | 0.505 |
| CCC[C@@H]1C[C@@]1(CCC)[C@@H](NC(=O)c1ccco1)c1ccc(Cl)cc1 | -0.585 | -0.0347 | 0.762 | -3.52 (inactive) | 0.14 | -2.1 | -0.414 | -0.722 | -0.366 | 0.447 | -1.06 | -0.49 | -0.936 | -0.177 | 0.0344 | -0.252 | 0.254 | 0.756 | -0.678 | -0.0776 |
| C=CCOC(=O)[C@@H]1[C@H]2C(=O)O[C@H](c3ccccc3)[C@H](c3ccccc3)N2[C@H](c2ccc(OCCOC(=O)[C@H]3C[C@H]4C(=O)N[C@@H](Cc5ccccc5)C(=O)N4[C@H]3c3cccc(OCCO)c3)cc2)[C@@]12C(=O)Nc1ccc(I)cc12 | 0.921 | 0.141 | -0.0432 | -0.316 (inactive) | 1.24 | 1.32 | 1.01 | 1.14 | 1.13 | 0.967 | 0.88 | -2.08 | 0.413 | -0.573 | -0.771 | -0.0161 | 0.116 | 0.749 | 1.29 | 1.03 |
| C=C(C)[C@@H]1CC=C(C(O)C2C=CC3C(=O)N(C4CCCCC4)C(=O)C3N2Nc2ccc(OC)cc2)CC1 (stereo not given in full) | 1.37 | 0.326 | 0.826 | -0.603 (inactive) | 1.03 | 1.31 | 0.367 | 1.37 | 0.21 | 0.918 | 1.39 | -1.19 | 0.3 | 1.5 | 0.417 | -0.0738 | -0.1 | -0.368 | 0.477 | 1.3 |
| COCCCNC(=O)[C@]1(Cc2ccccc2)N=C(c2ccc(OCCCO)cc2)O[C@@H]1c1ccccc1N=[N+]=[N-] | 0.816 | 0.346 | 0.879 | -1.51 (inactive) | 1.26 | 1.33 | -0.184 | 0.481 | -0.267 | 0.618 | 1.24 | -3.4 | -0.314 | 1.61 | 0.24 | 0.008 | -0.0866 | 0.433 | 0.997 | 0.974 |
| O=C1O[C@H](c2ccccc2)[C@H](c2ccccc2)N2[C@H]1[C@@H](C(=O)N1CCN(c3ncccn3)CC1)[C@]1(C(=O)Nc3ccc(C#CCCO)cc31)[C@H]2c1ccc(OCCO)cc1 | 1.66 | 0.115 | 0.536 | -0.0244 (inactive) | 1.11 | 1.28 | 1.12 | 1.48 | 0.949 | 0.463 | 1.41 | -1.35 | 1.35 | 1.23 | -0.188 | 0.0614 | 0.0141 | 0.242 | 1.53 | 0.554 |
